Source: PubChem BioAssay (ICCB-Longwood Screening Facility, Harvard Medical School)
Sa helicase inh = S. aureus DNA helicase inhibition | AID 485395 | hit rate 0.05% among 120,000 | purified S. aureus helicase, fluorescence unwinding assay | inhibition, % (concentration not given with the values); in the data active = inhibition above about 25%, passing the limit was not always enough;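 note: 0% = mean of negative control wells and 100% = mean of positive control wells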
Sa growth inh = blocks Staphylococcus aureus growth; relative growth, % (concentration not given with the values); hit rate 0.53% among 170,000; S. aureus RN4220 growth, OD600, 20 h, 42 °C; active compounds read low;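 active = relative growth at most 50% at the other temperature and 20+ points below 30 °C, or under 10% at both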
Numbers without * were called inactive; nt = no result shown; ! = a repeat was not active. The full list was thinned out, with hits kept by preference.

SMILES	Sa helicase inh	Sa growth inh
O=S(=O)(c1cccs1)c1cccs1	nt	94
CCn1c2ccccc2c2cc(N3C(=O)C=CC3=O)ccc21	nt	3.8*
O=C(Nc1ccccc1)Nc1ccc2nnsc2c1	nt	2.4*
CC(C)CS(=O)(=O)c1oc(-c2ccc(F)cc2)nc1S(=O)(=O)c1ccccc1	nt	1.0*
CS(=O)(=O)CCC(C(=O)Oc1cccc2cccnc12)N1C(=O)c2ccccc2C1=O (configuration not stated)	12	0.7*
CCn1cc(C(=O)NCc2cccnc2)c(=O)c2cc(S(=O)(=O)N3CCCC3)ccc21	-21	106
O=C(Nc1nnc(-c2ccccc2Cl)s1)C1CC1	6	nt
O=c1oc2ccc(Cl)cc2c(=O)n1-c1cccc(C(F)(F)F)c1	7	-0.7*
CC(C)=NNc1nc(Cl)c(C#N)c(Cl)c1Cl	nt	6.4*
Cc1cc(O)ccc1-n1c(=O)c2cc3c(=O)n(-c4ccc(O)cc4C)c(=O)c3cc2c1=O	6	92
CCOC(=O)c1c[nH]n2c(=O)cc(-c3ccccc3)nc12	nt	87
Cc1ccc(-c2nc3ncccc3o2)cc1NC(=O)C(C)(C)Oc1ccc(Cl)cc1	26	78
CCOc1cccc(C(=O)Oc2cccc3ccc(C)nc23)c1	6	80
Clc1cccc(Cl)c1OCCCn1ccnc1	-19	103
CCOC(=O)C1=C(O)c2ccccc2C1=O	4	122
CCc1nnc(NC(=O)c2nc(S(=O)(=O)Cc3ccc(C)cc3)ncc2Cl)s1	nt	11
Cc1[nH]c2ccc(OC(F)(F)F)cc2c1CCNC(=O)c1c(Cl)cnn1C	19	83
CN(Cn1nc2sc3ccccc3n2c1=S)C1CCCCC1	-13	54
N#Cc1cn(CCCOc2ccccc2Cl)c2ccccc12	-3	93
O=C(OCc1nc2ccsc2c(=O)[nH]1)c1ccc(N2CCCC2=O)cc1	9	86
CNC(=O)/C(C#N)=C/N(C)C	12	86
N#Cc1c(/N=C/c2ccco2)sc2c1CCCC2	-16	80
Ic1ccc(OCCCCn2ccnc2)cc1	10	1.3*
Cc1cccc(C)c1-n1nnnc1S(=O)(=O)Cc1ccccc1Cl	-3	96
CCCc1nnc(NC(=O)c2nc(S(=O)(=O)Cc3ccc(C)cc3)ncc2Cl)s1	nt	4.1*
SMILES	Sa helicase inh	Sa growth inh
COc1ccc(C(c2ccc3cccnc3c2O)N2CCCC2)cc1 (configuration not stated)	-20	96
Cc1ccccc1Cn1nnc2c(=O)[nH]c(C3CCN(C(=O)c4ccccc4Cl)CC3)nc21	nt	12
CCCCC(=O)Nc1nnc(-c2ccc(Cl)s2)o1	5	8.8*
O=c1c2ccccc2c2nc3c(=O)c4ccccc4c3nc12	10	97
COc1cccc2c1CCN(Cc1cccc(C)c1)C2=O	-2	5.1*
CSc1nc(NCCO)c(C#N)c(-c2ccc(C)cc2)n1	-20	110
CCn1cc(C(=O)NCC(C)C)c(=O)c2cc(F)c(N3CCN(C(=O)c4ccco4)CC3)cc21	3	113
O=C(NC1CCC(CC2CCC(NC(=O)c3cccnc3)CC2)CC1)c1cccnc1 (configuration not stated)	3	85
CCCCNS(=O)(=O)c1ccc2c(c1)C(=C(C#N)C#N)c1cc(S(=O)(=O)NCCCC)ccc1-2	-3	82
CC(C)OCC(O)CN1CCN(Cc2ccccc2)CC1 (configuration not stated)	-1	nt
O=c1cc(-c2ccccc2)[nH]n1-c1nc2ccccc2[nH]1	17	7.5*
CCn1cc(C(=O)O)c(=O)c2cc(F)c(N3CCNCC3)cc21	nt	-0.1*
O=C(Nc1ccc2sccc2c1)c1ccco1	9	nt
O=C1c2ccccc2N2C(=O)CCC2(C(=O)Nc2ccc(N3CCCCC3)cc2)N1Cc1ccccc1 (configuration not stated)	2	90
S=c1n(CN2CCCC2)nc2sc3ccccc3n12	0	39*
Cn1c2c(c(=O)n(C)c1=O)C(O)(C(F)(F)F)C(=O)N2 (configuration not stated)	11	104
O=C(Nc1ccncc1)c1ccc(Oc2cc(Cl)cc(Cl)c2)o1	nt	4.9*
CC(C)(O)C1Cc2cc(/C=C/C(=O)O)c(O)cc2O1 (configuration not stated)	6	65
O=c1oc2ccccc2c(O)c1Cc1cc(Cl)c2cccnc2c1O	-15	128
CCN(c1ccc2oc3ccccc3c2c1)S(=O)(=O)c1ccc(C#N)cc1	-8	45*
CCc1ccc(-c2ccc(=O)n(CC(=O)N3CCCCC3)n2)cc1	4	88
CN(C)c1ccc(C(F)(F)F)cn1	nt	107
C[n+]1ccc(/C=C\c2ccco2)c2ccccc21	-25	3.2*
Cc1cc2c(CCl)cc(=O)oc2cc1C(C)C	-5	92
CCN(c1ccccc1)S(=O)(=O)c1ccc(NC(=O)c2nc(S(C)(=O)=O)ncc2Cl)cc1	nt	-1.4*
SMILES	Sa helicase inh	Sa growth inh
Cc1c(N=C2SC(CC(=O)O)C(=O)N2/N=C/c2ccccc2O)c(=O)n(-c2ccccc2)n1C (configuration not stated)	0	87
CCCN(C(=O)Cc1c(C(=O)O)[nH]c2ccc(Cl)cc12)c1ccc(OCC)cc1	nt	29*
NS(=O)(=O)c1ccc(CCNS(=O)(=O)c2ccc3[nH]cc(C(=O)O)c(=O)c3c2)cc1	13	88
Cc1[nH]n2c(=O)cc(-c3ccccc3Cl)nc2c1-c1ccccc1	nt	32
Cc1cc(=O)n(-c2nc3ccccc3[nH]2)[nH]1	7	8.3*!
CC1=CC(C)=NC2Nc3c(C)cc(C)cc3C(=N)C12 (configuration not stated)	66*	85
CO[C@@]12[C@H](COC(N)=O)C3=C(C(=O)C(C)=C(N)C3=O)N1C[C@@H]1N[C@@H]12	nt	0.0*
CC(C)OC(=O)C(N)c1ccccc1 (configuration not stated)	18	95
CC(C)(CNC(=O)Cc1ccsc1)N1CCOCC1	-6	95
COc1ccc(C=Nc2cc(NS(C)(=O)=O)ccc2C)cc1	nt	83
CN(c1ccccc1)S(=O)(=O)c1ccc(C(=O)Nc2nnc(C(F)(F)F)o2)cc1	11	3.2*
CCN(CC)C(=O)c1cc(-c2ccccc2O)on1	4	117
Cc1sc2nc[nH]c(=S)c2c1-c1ccccc1	11	-0.5*
CN(C1=CC(=O)c2ccccc2C1=O)c1ccccc1	-4	nt
Cc1nc2c(-c3ccccc3)c(C)[nH]n2c(=O)c1Cc1ccc(Br)cc1	nt	0.1*
O=C(OCN1C(=O)c2ccccc2C1=O)C1CCN(c2ccc(C(F)(F)F)cn2)CC1	7	96
Clc1cc2c(c3ncccc13)OCN(CC1CCCO1)C2 (configuration not stated)	-13	1.0*
